The whole screen tested about 360,000 compounds, of which about 350 (0.097%) were called active. No stated cut-off is given here; in the data, active means inhibition above about 16% (passing the limit was not always enough); inconclusive means no clear call, values can overlap the other calls; inactive means below that. The entries come from a sample that favours actives as a whole.

This experiment concerns UDP-N-acetylbacillosamine N-acetyltransferase PglD (Campylobacter jejuni). Nature of the experiment: blockers of PglD enzyme activity – biochemical, DTNB colorimetric, single point, primary screen (AID 602405). The note with it: purified PglD enzyme, DTNB colorimetric CoA detection; at 12.5 µM; hits give high values.
One may read the inhibition as the change of the read-out against control, counted positive when it falls. `OC[C@@H]1Nc2ccc(-c3ccc(F)cc3)cc2[C@@H]2[C@H]1CCN2Cc1ccc(F)cc1`: the inhibition was 0.0285% (inactive).
In the case of `COc1cccc(S(=O)(=O)N[C@@H]2C=C[C@H](CC(=O)NC3CCC3)O[C@H]2CO)c1` it was -3.06% (inactive); in that of `CCC(=O)Nc1ccc2c(c1)C(=O)N(C)[C@@H]1CC[C@@H](CC(=O)N[C@@H](C)c3ccccc3)O[C@@H]1CO2`, 2.31% (inactive).
With `CC=Cc1ccc2n(c1=O)C[C@H]1[C@H](CO)[C@@H](C(=O)NCc3ccncc3)N(Cc3cncnc3)[C@@H]21` (mixture of isomers) the figure was -1.52% (inactive); with `C[C@@H]1CN([C@@H](C)CO)S(=O)(=O)c2ccc(C#Cc3cccnc3)cc2O[C@@H]1CN(C)C(=O)CN(C)C`, 0.034% (inactive).
For the compound `COc1ccc(NC(=O)Nc2ccc3c(c2)C(=O)N([C@@H](C)CO)C[C@@H](C)[C@H](CN(C)Cc2ccc(Cl)c(Cl)c2)O3)cc1`, the inhibition was 6.96% (inactive).
Consider `Cc1noc(C)c1S(=O)(=O)N(C)C[C@H]1Oc2ccc(NC(=O)Cc3ccccc3)cc2CC(=O)N([C@@H](C)CO)C[C@H]1C`, for which the inhibition was 2.8% (inactive).
For the compound `COc1ccc(NC(=O)CN(C)C(=O)c2ccc(COc3ccccc3)o2)cc1`, the inhibition was -2.65% (inactive).
Consider `C[C@H]1CCCCO[C@@H](CN(C)C(=O)Nc2cccc3ccccc23)[C@@H](C)CN([C@@H](C)CO)C(=O)c2cc(NS(=O)(=O)c3ccc(Cl)cc3)ccc2O1`, for which the inhibition was 19.9% (inactive).
For the compound `OC[C@H]1[C@@H](c2ccc(/C=C/c3ccccc3)cc2)[C@H]2CN(Cc3cccnc3)CCCCN21`, the inhibition is -0.638% (inactive).
With `CN1C(=O)c2cc(NC(=O)c3cccc(F)c3)ccc2OC[C@@H]2O[C@H](CC(=O)N3CCc4ccccc4C3)CC[C@@H]21` the figure was -1.96% (inactive).
With `C=CC1=C(C(=O)O)N2C(=O)[C@@H](NC(=O)/C(=N\OCC(=O)O)c3csc(N)n3)[C@H]2SC1` the figure was -2.51% (inactive).
With `CO[C@@H]1CN(C)C(=O)c2cc(NC(=O)C3CCC3)ccc2OC[C@H](C)N(Cc2nccs2)C[C@H]1C`, the inhibition is 0.477% (inactive).
With `O=C(CNC(=O)c1ccco1)NNC(=O)c1ccc(Br)cc1`, the inhibition is 2.58% (inactive).
In the case of `CCC(=O)Nc1ccc2c(c1)C(=O)N(C)C[C@@H](OC)[C@H](C)CN(Cc1ccccc1C(=O)O)[C@@H](C)CO2`, the inhibition is 1.3% (inactive).
In the case of `COC(=O)C[C@@H]1C[C@H]2c3cc(NC(=O)CN(C)C)ccc3O[C@H]2[C@H](CO)O1`, the inhibition is 1.44% (inactive).
As for `O=C(C[C@@H]1CC[C@@H]2[C@H](COC[C@H](O)CN2Cc2cccc(F)c2)O1)NCc1ccncc1`, the inhibition is -0.388% (inactive).
For `COc1cccc(NC(=O)N(C)C[C@H]2Oc3ncc(C4=CCCCC4)cc3C(=O)N([C@H](C)CO)C[C@H]2C)c1`, the inhibition is 10.3% (inactive).
Take `CN(C)CC#Cc1ccc([C@H]2[C@H](CO)N3CCCCN(CC4CC4)C[C@@H]23)cc1`: the inhibition was 0.034% (inactive).
For `C[C@@H]1CN([C@@H](C)CO)C(=O)c2cccc(NS(=O)(=O)c3ccc(Cl)cc3)c2O[C@@H]1CN(C)C(=O)Nc1ccccc1`, the inhibition was 0.684% (inactive).
On to `Cc1ccc(S(=O)(=O)NCCC(=O)NCc2ccc(Cl)cc2)cc1C`, for which the inhibition is -81.7% (inactive).
In the case of `CO[C@@H]1CN(C)C(=O)c2ccc(NC(=O)C3CCCCC3)cc2OC[C@@H](C)N(Cc2nccs2)C[C@@H]1C`, the inhibition was 1.22% (inactive).
Take `CC(=O)N(C)C[C@H]1Oc2cc(C#CCN(C)C)ccc2S(=O)(=O)N([C@H](C)CO)C[C@H]1C`: the inhibition was -4.02% (inactive).
With `COc1ccc(CNC(=O)C2CCN(C(=O)c3ccccc3)CC2)cc1`, the inhibition was -3.01% (inactive).
Regarding `CC(C)NC(=O)N1[C@@H]2CN(C(=O)Nc3ccc(F)cc3)c3ccccc3[C@@H]2[C@@H]1CO`, the inhibition was 2.48% (inactive).
For `C[C@@H]1CN([C@H](C)CO)C(=O)Cc2cc(NC(=O)C3CCCCC3)ccc2O[C@@H]1CN(C)S(C)(=O)=O`, the inhibition was 56.5% (inactive).
With `CC(=O)Nc1ccc(OC(=O)COc2ccc(Br)cc2)cc1`, the inhibition was 83.3% (active).
In the case of `CCCN1C[C@H](C)[C@@H](OC)CN(C)C(=O)c2ccc(NC(=O)C3CCOCC3)cc2OC[C@H]1C`, the inhibition is 0.0955% (inactive).
On to `CCCCC(=O)Nc1ccc(C(=O)NCCCn2ccnc2)cc1`, for which the inhibition is 20.6% (active).
On to `CCCNC(=O)N1C[C@@H]2[C@H](c3ccccc31)[C@@H](CO)N2C(=O)NC(C)C`, for which the inhibition is 4.12% (inactive).
Turning to `O=C(c1cccc(Cl)c1)N1CCN(Cc2ccccc2)CC1`, the inhibition is -4.44% (inactive).
On to `CC(C)CNS(=O)(=O)c1ccc(CCC(=O)NCc2ccc(Cl)cc2)cc1`, for which the inhibition was 0.729% (inactive).
With `O=C(NC[C@@H]1[C@H](c2ccccc2)[C@H](CO)N1CC1CCCC1)c1cccnc1`, the inhibition was 1.03% (inactive).
As to `COc1ccc(CNC(=O)CN2C(=O)c3ccccc3S2(=O)=O)cc1`, the inhibition was -2.12% (inactive).
As for `CNC(=O)C[C@@H]1CC[C@@H]2[C@H](COC[C@@H](O)CN2S(=O)(=O)c2ccccc2Cl)O1`, the inhibition is 1.56% (inactive).
Regarding `O=C([C@H]1[C@H](CO)[C@H]2Cn3c(cccc3=O)[C@@H]1N2Cc1cocn1)N1CCCCC1`, the inhibition was -0.522% (inactive).
Consider `CCC(=O)Nc1ccc2c(c1)C(=O)N(C)C[C@@H](OC)[C@@H](C)CN(Cc1ccccc1OC)[C@H](C)CO2`, for which the inhibition is 0.2% (inactive).
With `CO[C@@H]1CN(C)C(=O)c2ccc(NC(=O)c3ccc(F)cc3)cc2OC[C@H](C)N(C(=O)c2ccc(F)cc2)C[C@@H]1C` the figure was -1.94% (inactive); with `C[C@@H]1CN([C@@H](C)CO)C(=O)c2cc(NS(C)(=O)=O)ccc2O[C@@H](C)CCCCO[C@@H]1CN(C)C(=O)c1ccccc1`, 2.15% (inactive); with `C[C@@H]1CCCCO[C@H](CN(C)C(=O)C2CCCCC2)[C@@H](C)CN([C@@H](C)CO)C(=O)c2cc(NC(=O)Nc3ccccc3)ccc2O1`, -3.55% (inactive).
With `Cc1ccc(NC(=O)CNCc2ccccn2)cc1S(=O)(=O)N(C)C` the figure was 20.4% (active).
In the case of `CCCOc1ccc(F)cc1-c1cc(C(=O)Nc2ccc(F)c(Cl)c2)[nH]n1`, the inhibition was -24.9% (inactive).
In the case of `O=C(C[C@@H]1CC[C@@H](NC(=O)C2CC2)[C@H](CO)O1)NCc1ccncc1` it was -0.635% (inactive).
`CCCNC(=O)C[C@@H]1C[C@@H]2c3cc(N(C)C)ccc3O[C@@H]2[C@H](CO)O1`: the inhibition is -5.6% (inactive).
With `CCN(CC(=O)Nc1ccc(C)c(S(=O)(=O)N(C)C)c1)Cc1ccccc1` the figure was -3.38% (inactive).
In the case of `COc1ccc(S(=O)(=O)N(C)C[C@H]2OCCCC[C@H](C)Oc3ccc(NC(=O)Nc4ccc(F)cc4)cc3C(=O)N([C@@H](C)CO)C[C@H]2C)cc1` it was -0.001% (inactive); in that of `C[C@@H]1CCCCO[C@@H](CN(C)C(=O)Cc2ccccc2)[C@@H](C)CN([C@@H](C)CO)C(=O)c2cc(NC(=O)c3ccccc3)ccc2O1`, -0.412% (inactive).
With `CCC(=O)N1C[C@@H](C)[C@H](OC)CN(C)C(=O)c2ccc(NC(=O)NC(C)C)cc2OC[C@H]1C` the figure was -4.33% (inactive).
For the compound `COCC(=O)Nc1ccc2c(c1)OC[C@H](C)N(C)C[C@@H](C)[C@@H](OC)CN(C)C2=O`, the inhibition is -0.767% (inactive).
With `Cc1noc(C)c1S(=O)(=O)N(C)C[C@@H]1Oc2ccc(NC(=O)C3CC3)cc2CC(=O)N([C@@H](C)CO)C[C@@H]1C`, the inhibition is -3.27% (inactive).
Consider `COc1cccc(CNC(=O)C[C@@H]2C=C[C@@H](NC(=O)C3CCC3)[C@@H](CO)O2)c1`, for which the inhibition is -2.99% (inactive).
In the case of `O=C(Nc1ccccc1)N[C@@H]1CC[C@H](CCn2cc(C3(O)CCCC3)nn2)O[C@@H]1CO`, the inhibition is 2.19% (inactive).
Regarding `CCOC(=O)C1CCN(CC(=O)Nc2ccc(OC)c(S(=O)(=O)N3CCCCC3)c2)CC1`, the inhibition was 2.34% (inactive).
Turning to `C[C@@H]1CN([C@H](C)CO)S(=O)(=O)c2ccc(-c3cccc(C#N)c3)cc2O[C@@H]1CN(C)C(=O)Nc1ccccc1F`, the inhibition was -1.07% (inactive).
As for `CCCC#Cc1cnc2c(c1)C(=O)N([C@H](C)CO)C[C@H](C)[C@H](CN(C)C(=O)Cc1ccncc1)O2`, the inhibition is 0.18% (inactive).
For the compound `C[C@H]1CCCCO[C@H](CN(C)CC2CC2)[C@@H](C)CN([C@@H](C)CO)C(=O)c2cc(NS(C)(=O)=O)ccc2O1`, the inhibition is 32% (inactive).
In the case of `CSc1ccc(S(=O)(=O)NCc2ccc(Cl)cc2)cc1`, the inhibition is 26.5% (active).
For the compound `CCCC#Cc1ccc([C@H]2[C@@H](CO)N(C(=O)C3CC3)[C@H]2C#N)cc1`, the inhibition was 0.491% (inactive).
With `Cc1noc(C)c1NC(=O)Nc1ccc2c(c1)C(=O)N([C@H](C)CO)C[C@H](C)[C@H](CN(C)C(=O)C1CCCCC1)OCCCC[C@@H](C)O2` the figure was 0.321% (inactive); with `CN1C(=O)c2cc(NC(=O)C3CCCCC3)ccc2OC[C@H]2O[C@@H](CC(=O)NC3CCCC3)CC[C@@H]21`, -4.23% (inactive); with `COCC(=O)Nc1ccc2c(c1)C(=O)N(C)[C@H]1CC[C@@H](CC(=O)Nc3cn(C)nc3C)O[C@@H]1CO2`, 2.19% (inactive).
With `O=S1(=O)CC(NCc2ccccc2)C(Nc2ccc(Cl)cc2)C1` (configuration not stated), the inhibition is 35.4% (active).
Take `C[C@@H](NC(=O)[C@H]1[C@H](CO)[C@H]2Cn3c(cccc3=O)[C@H]2N1C(=O)C1CC1)c1ccccc1`: the inhibition is -3.9% (inactive).
On to `C[C@H](CO)N1C[C@H](C)[C@H](CN(C)Cc2ccccc2)Oc2ccc(NC(=O)Cc3ccccc3)cc2C1=O`, for which the inhibition was -3.27% (inactive).
For `O=C(NCCc1ccc(Cl)cc1)C1CCCN1C(=O)NCc1ccccc1` (configuration not stated), the inhibition was 1.86% (inactive).
As for `C[C@@H]1CCCCO[C@H](CN(C)Cc2ccc(C(F)(F)F)cc2)[C@@H](C)CN([C@@H](C)CO)C(=O)c2cc(NC(=O)c3ccncc3)ccc2O1`, the inhibition is 3.05% (inactive).
For `CN1CCN(C(=O)C[C@@H]2C=C[C@@H](NS(=O)(=O)c3cccc(F)c3)[C@@H](CO)O2)CC1`, the inhibition is -7.9% (inactive).
For `CCCNC(=O)N(C)C[C@H]1Oc2ncc(-c3cccc(C#N)c3)cc2C(=O)N([C@@H](C)CO)C[C@H]1C`, the inhibition was 0.216% (inactive).
For the compound `CO[C@@H]1CC[C@@H]2CCOc3ccc(C#N)cc3C(=O)N(C)C[C@@H](OC)[C@@H](C)C(=O)N(C)C[C@H]1O2`, the inhibition is 2.01% (inactive).
Consider `CCOc1ccc(NC(=O)CCNC(=O)c2ccc(Br)cc2)cc1`, for which the inhibition is 1.93% (inactive).
With `CC(C)CC#Cc1cnc2c(c1)C(=O)N([C@H](C)CO)C[C@H](C)[C@@H](CN(C)C(=O)Cc1cccnc1)O2` the figure was -1.63% (inactive).
In the case of `COc1ccc(S(=O)(=O)N[C@@H]2CC[C@H](CC(=O)N3CCc4ccccc4C3)O[C@H]2CO)cc1` it was -0.563% (inactive).

The values are drawn from PubChem BioAssay AID602405 (Broad Institute, 2012).
